An excerpt weighted towards active compounds, which were near 11% of everything screened.
HPGD inh: qHTS Assay for Inhibitors of HPGD (15-Hydroxyprostaglandin Dehydrogenase); 15-hydroxyprostaglandin dehydrogenase [NAD(+)] (Homo sapiens), P15428; purified HPGD, NADH fluorescence kinetic, PGE2 substrate; Potency, µM, inactives show top-dose activity change, negative = inhibition, hits mostly inhibitors; 150,000 tested, 4.3% active; AID 894, 2007; also: potency is read from the fitted curve at half-maximal effect
Target sequence (P15428 whole entry, looked up): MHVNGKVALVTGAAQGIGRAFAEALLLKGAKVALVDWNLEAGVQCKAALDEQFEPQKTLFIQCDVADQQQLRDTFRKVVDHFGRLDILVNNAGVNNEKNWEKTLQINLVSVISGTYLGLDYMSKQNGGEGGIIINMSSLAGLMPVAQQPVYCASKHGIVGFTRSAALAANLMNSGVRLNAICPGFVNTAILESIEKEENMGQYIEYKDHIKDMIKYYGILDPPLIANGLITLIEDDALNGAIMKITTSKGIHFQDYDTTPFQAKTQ
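20 nM HPGD preincubated 15 min at room temperature with compound in 50 mM Tris-HCl pH 8, 0.01% Tween 20. Started with 1 mM NAD+ and 30 uM prostaglandin E2; NADH fluorescence (360/450 nm) read 5 times over 30-s intervals, last minus first.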
PNC inhibitor: High Content Assay for Compounds that inhibit the Assembly of the Perinucleolar Compartment. activity change (PNC), negative = inhibition, % at 10 µM. 140,000 tested, 3.1% active. PC3M PTB-GFP, PNC prevalence imaging, 16 h; stronger effect = lower value;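 active = readout at or below -70, meaning at least 70% loss of cells showing the perinucleolar compartment, a nuclear body marking cancer cells; inconclusive = readout between -30 and a set limit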;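 also: plate controls were DMSO wells for no effect and camptothecin positive control wells for full effect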
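PC3M cells stably expressing PTB-GFP, 750–1000 cells/well, treated 16 h at 37 °C with compound (23 nl of library stock), in duplicate. After paraformaldehyde fixation and Hoechst stain, imaged at 20x; PNC prevalence scored by image analysis.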
ALDH1A1 block: qHTS Assay for Inhibitors of Aldehyde Dehydrogenase 1 (ALDH1A1); Purified ALDH1A1, NADH fluorescence, propionaldehyde substrate; Potency, µM (top dose mostly 75.3 µM), for the others: top-dose activity, negative = inhibition, hits mostly inhibitors; 220,000 tested, 7.3% active; AID 1030, 2008;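 also: potency is read from the fitted curve at half-maximal effect; plate controls were no enzyme wells and a reference inhibitor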
Numbers without * were called inactive; ? = inconclusive; nt = no result shown; ! = not active in a repeat; [ ] = dose if it differs, or a comment. Unless noted, calls follow the shape of the dose curve; as a rule, active = well fitted inhibition curve with a large enough effect (not every such curve was filed as active); inconclusive = small, poorly fitted or top-dose-only effect, or another doubt; inactive = no such curve, though single readings can be large or run the other way. Unless noted, % is scaled to controls: 0 for no effect and ±100 for the full control effect.

SMILES | HPGD inh | PNC inhibitor | ALDH1A1 block
CCOC(=O)c1c(NC(=O)/C=C/C(=O)O)sc(C)c1-c1ccc(C(C)(C)C)cc1 | nt | nt | 28.2µM*
O=C(O)c1cccc(-n2nnnc2SCc2ccccn2)c1 | ? | ? | -12.1%
O=S(=O)(CCSc1nc2ccccc2o1)Cc1ccccc1 | -13.7% | ? | 20µM*
O=C(CCNc1ccc(Cl)c(C(F)(F)F)c1)c1ccco1 | -6.2% | -11.5 | 8.91µM*
Nc1cc(Cl)c(N)c(Cl)c1 | -11.3% | nt | ?
O=C(CSc1nnc(-c2cccs2)n1-c1cccc(Cl)c1)c1cccc2c1OCCO2 | -22.9% | -3.0 | ?
COCC(C)NS(=O)(=O)c1ccc(OC)cc1 (centres undefined) | nt | 9.2 | 8.3%
COc1ccc2ccc3c(c2c1)N=CC1(O3)N(C)c2ccccc2C1(C)C (centres undefined) | ? | 32.5 | 12.6µM*
COc1ccccc1-n1c(C)nc2cc(C(=O)O)ccc21 | -23.4% | 42.5 | -14.2%
COc1cc([N+](=O)[O-])cc2cc(C(=O)N3CCCC3)c(=O)oc12 | nt | nt | -2.1%
CC1=CC2C(C(C)C)CCC(C)(O)C2CC1 (centres undefined) | -10.8% | nt | 5.6%
O=C(c1ccco1)N(CCC(c1ccccc1)c1ccco1)Cc1ccco1 (centres undefined) | 20µM* | 34.6 | 3.55µM*
CCOc1ccc2nc(Cl)c(C3CC(c4ccccc4)=NN3C(=O)c3ccco3)cc2c1 (centres undefined) | -22.0% | 38.1 | 12.8%
CC1=NN(c2ccc(C)cc2C)C(=O)C1C(c1ccccc1O)C1C(=O)N(c2ccc(C)cc2C)N=C1C (centres undefined) | -25.3% | -2.3 | -12.4%
CC(Sc1nc2cc([N+](=O)[O-])ccc2n1-c1ccc(F)cc1)C(=O)NCc1ccc2c(c1)OCO2 (centres undefined) | ? | -24.4 | 1.41µM*
CC(C(=O)Nc1nc2ccccc2[nH]1)N1C(=O)C2CC=CCC2C1=O (centres undefined) | -10.8% | 30.1 | 10.4%
COC(=O)C1=C(C(=O)c2ccccc2)C(c2ccc(O)c(OC)c2)n2nnnc2N1 (centres undefined) | -4.8% | 21.7 | 8.6%
CC(=O)N/N=C(\C)CC(=O)Nc1cccc2c1CCCC2 | nt | nt | -2.2%
CCn1ncc(CNC(=O)c2cccc([N+](=O)[O-])c2)c1C | -2.1% | -91.6* | 11.7%
COc1ccc(C2=NO[C@@H]3[C@@H]4C[C@@H]([C@H]5C(=O)N(C)C(=O)[C@@H]45)[C@H]23)cc1 | 1.2% | -6.0 | 11.2%
Cc1[nH]c2ccc(-c3nnc(SCC(=O)c4ccccc4F)o3)cc2c1C | nt | -21.6 | 1.8%
Cc1ccc2nc(N3C(=O)C(O)=C(C(=O)c4cc5ccccc5o4)C3c3cccs3)sc2c1 (centres undefined) | -28.5% | ? | 20µM*
COC(=O)[C@H](C)[C@@H]1C[C@@]1(C)[C@@H](NC(=O)OCc1ccccc1)c1ccccc1 | -4.3% | 48.8 | -4.9%
CC(=O)Oc1ccc(C2OC(=O)c3ccccc3N2C(C)=O)cc1 (centres undefined) | -5.8% | -12.6 | -11.4%
CN(C)c1ccc(CN(C(=O)COc2ccc(F)cc2)C2CCS(=O)(=O)C2)cc1 (centres undefined) | -3.6% | 15.3 | ?
SMILES | HPGD inh | PNC inhibitor | ALDH1A1 block
O=C1CN(C(=O)COc2ccc(Br)cc2Br)c2ccccc2N1 | nt | nt | -2.3%
Cc1ccc(C(=O)OCC(=O)Nc2c(Cl)cc(S(N)(=O)=O)cc2Cl)o1 | nt | nt | 1.7%
COc1ccc(C(=O)n2cc(C(=O)c3cc(C)ccc3O)cn2)cc1OC | ? | 134.6 | 0.159µM*
O=C(c1cccs1)N1CCc2ccccc21 | -6.7% | ? | 4.7%
Cc1ccc(C)c(CSc2ccc3nnc(-c4ccccn4)n3n2)c1 | nt | nt | 12.9%
CCOc1cc(CNc2ccc(N3CCN(C(C)=O)CC3)cc2)cc(Br)c1OC | -12.0% | ? | ?
COc1ccc2ccccc2c1/C=N/O | 7.08µM* | -108.2* | -3.1%
COc1cc(NC(=S)Nc2ccc(Br)cc2Cl)c(OC)cc1Cl | -27.4% | -23.2 | 28.2µM*
COc1ccc(CNC(=O)C/C(C)=N/NC(=O)Cc2ccc(OC)cc2)cc1 | 2.5% | 7.1 | 0.2%
C1CSC2(N1)C1CC3CC(C1)CC2C3 (centres undefined) | -10.9% | -5.4 | 4.8%
Cc1noc(NS(=O)(=O)c2ccc(NC(=O)CSc3nc4ccccc4s3)cc2)c1C | 28.2µM* | ? | 10µM*
Cc1cc(Cl)ccc1N=C1N=C(N)c2ccccc21 | -9.4% | -18.3 | 5.0%
CC(=O)Nc1ccc(S(=O)(=O)N2CCN(C(C)CCc3ccccc3)CC2)cc1 (centres undefined) | 2.5% | 13.6 | 31.6µM*
Clc1cccc(NCc2nnc(SCc3ccc(Cl)cc3Cl)o2)c1 | -14.9% | -118.8* | -8.9%
Cc1nc(/C(=N/O)C(N)=O)cs1 | nt | nt | 0.0%
C=CCn1c(CCn2c3ccccc3c3ccccc32)n[nH]c1=S | ? | -6.2 | ?
Cn1ccnc1SCC(=O)Nc1nc2ccccc2s1 | nt | nt | -8.0%
Cc1cc(C(=O)COC(=O)c2ccc[nH]c2=O)c(C)n1C1CC1 | -3.1% | 21.7 | 6.5%
Cc1ccsc1/C=C1/SC(=O)N(CC(=O)N2CCOCC2)C1=O | -18.5% | -10.8 | -61.4%
Cc1cc(Cl)ccc1C(=O)C1CCCN(C(=O)c2n[nH]c3c2CCCC3)C1 (centres undefined) | nt | nt | 9.8%
Cc1cc(NC(=O)CSc2nnc3c(C)cc4c(C)ccc(C)c4n23)no1 | -18.0% | -14.2 | 0.0%
CN(C)c1ccc(N=Cc2nc(-c3ccccc3)oc2OC(=O)c2cccc(Br)c2)cc1 | ? | 22.4 | ?
Cc1ccc2nc(NNC(=O)c3ccc(S(=O)(=O)N4CCc5ccccc5C4)cc3)sc2c1 | -7.5% | 41.2 | -2.5%
COC(=O)c1cc(NC(=O)CSC2=NCCS2)cc(C(=O)OC)c1 | nt | nt | 12.6µM*
Clc1ccc(-c2nnc(-c3ccccc3Cl)o2)cc1 | nt | -7.8 | ?
SMILES | HPGD inh | PNC inhibitor | ALDH1A1 block
Cc1ccc(S(=O)(=O)NC(CN2CCOCC2)=NCCNS(=O)(=O)c2ccccc2)cc1 | -12.6% | 17.1 | 2.51µM*
CCOc1ccc(C(F)(F)F)cc1NC(=O)c1ccc(OC)c([N+](=O)[O-])c1 | -3.9% | 27.3 | ?
COc1ccc(COC(=O)N/N=C(\C)CC(=O)NCc2ccc(Cl)cc2)cc1 | nt | nt | 7.6%
CCOC(=O)c1ccc(COC(=O)c2ccc3c(c2)-c2ccccc2C3=O)cc1 | -15.7% | 31.3 | -2.7%
COCCn1c(=O)c(CCc2ccccc2)nc2cnc(OCc3ccccc3)nc21 | nt | nt | 25.1µM*
Cc1nn(-c2ccccc2)c(C)c1NC(=O)Cc1cccs1 | 15.8µM* | 39.4 | -4.1%
COc1cc(C)c(NC(=S)Nc2ccc(Cl)c(Cl)c2)cc1OC | 15.8µM* | ? | 8.91µM*
O=C(Cc1ccccc1)Nc1ccccc1Oc1ccccc1 | -2.1% | 11.2 | 11.8%
CN(C)CCCCl | -0.5% | nt | 8.5%
COc1ccc(C)cc1Nc1ccc(C(=O)O)cc1[N+](=O)[O-] | nt | nt | 3.0%
S=C(NCCc1ccncc1)Nc1cccc2ccccc12 | nt | nt | 8.7%
Oc1ccccc1/C=N/Nc1ccnc(SCc2ccccc2)n1 | 28.2µM* | ? | -1.7%

Screening data: PubChem BioAssay, National Center for Advancing Translational Sciences (NCATS)
